This note sets out measurements from the supplement of paper PMC7156485.

Several values for one entry are separate records, joined by “and”; a condition that tells them apart may be missing. Equal values may be shown once. ± gives the standard deviation of the averaged measurements.

Common to all, as to settings: concentration: 10 µM; 24 h
The subject of test [1] is HCC1569. Put plainly: cell number relative to DMSO (% of DMSO); higher = more cells (less growth inhibition / toxicity). The method, boiled down:
(§1)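 Treatment: HCC1569 and TDF cells, 800 per well in 384-well plates with RPMI and 10% FBS, were given compounds at 10 µM for 24 h at 37 °C, in triplicate. Readout: after 3.7% formaldehyde fixation, cells were stained with a rabbit anti-H1.0 antibody, an AlexaFluor 647 secondary and DAPI. Reported values are H1.0 nuclear intensity or cell number as percent of the plate control, taken as the median of replicates, with positional smoothing for HCC1569.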

Test [2] deals with TDF. Described as above. The method, boiled down: as §1
Test [3] deals with TDF. Briefly: H1.0 immunofluorescence intensity relative to DMSO (% of DMSO); higher = stronger H1.0 induction, active = 120 or more. The method, boiled down:
as §1

Test [4] has as its system HCC1569. Briefly: H1.0 immunofluorescence intensity relative to DMSO (% of DMSO); higher = stronger H1.0 induction, active = 140 or more. In outline:
as §1
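For H1.0 immunofluorescence intensity relative to DMSO in this document: TDF is a line of transformed human dermal fibroblasts of mesenchymal origin.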
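For cell number relative to DMSO in this document: TDF denotes transformed human dermal fibroblasts of mesenchymal origin.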

As to `Nc1ccccc1NC(=O)CCCCCCC(=O)Nc1ccccc1` [N~1~-(2-aminophenyl)-N~8~-phenyloctanediamide], the cell number in the test on HCC1569 [1] stood at 98.8; in the test on TDF [2], 89.4. The H1.0 immunofluorescence intensity is 92.6 (inactive) in the test with TDF [3] and 145 (active) with HCC1569 [4].

Take `CCn1cc(C(=O)O)c(=O)c2cc(F)c(N3CCNCC3)nc21` [Enoxacin]: the cell number amounted to 105 with HCC1569 [1] and 91.3 with TDF [2]. In addition, the values for the H1.0 immunofluorescence intensity with TDF [3] and with HCC1569 [4] were 98.8 (inactive) and 106 (inactive), respectively.

For the compound `CCN(CC)CCCCNc1ncc2cc(-c3c(Cl)cccc3Cl)c(NC(=O)NC(C)(C)C)nc2n1`, the cell number is 63.1 in the test on HCC1569 [1] and 84.5 in the test with TDF [2]. Also, the H1.0 immunofluorescence intensity with TDF [3] was 104 (inactive); in the test with HCC1569 [4], 115 (inactive).

`CC(CCc1ccc(O)cc1)NCCc1ccc(O)c(O)c1.Cl` (configuration not stated) [Dobutamine hydrochloride]: the cell number with HCC1569 [1] was 101; in the test with TDF [2], 95.7. Besides, the H1.0 immunofluorescence intensity in the test with TDF [3] is 85.4 (inactive); in the test on HCC1569 [4], 91 (inactive).

For `COc1cc(C2c3cc4c(cc3C(OC3OC5COC(C)OC5C(O)C3O)C3COC(=O)C23)OCO4)cc(OC)c1O` (configuration not stated) [Etoposide], the cell number with HCC1569 [1] is 74.1 ± 1.6; in the test on TDF [2], 42.1 ± 4.8. Moreover, the H1.0 immunofluorescence intensity in the test with TDF [3] is 125 (active); in the test on HCC1569 [4] it was 95.1 (inactive).

Take `CC(C)CN(CC(O)C(Cc1ccccc1)NC(=O)OC1CCOC1)S(=O)(=O)c1ccc(N)cc1` (configuration not stated) [Amprenavir]: the cell number in the test on HCC1569 [1] was found to be 103; with TDF [2] it was 101. Further, the H1.0 immunofluorescence intensity in the test with TDF [3] is 100 (inactive); with HCC1569 [4], 108 (inactive).

As for `O=C1NC(=O)c2c1c(-c1ccccc1)cc1[nH]c3ccc(O)cc3c21`, the cell number came to 59.9 in the test on HCC1569 [1] and 51.1 in the test on TDF [2]. In addition, the H1.0 immunofluorescence intensity was 101 (inactive) in the test with TDF [3] and 91.4 (inactive) in the test on HCC1569 [4].

For the compound `O=C1NC(=O)C(c2cnc3ccccn23)=C1c1cn2c3c(cc(F)cc13)CN(C(=O)N1CCCCC1)CC2`, the cell number turned out to be 66.9 in the test on HCC1569 [1] and 63 in the test on TDF [2]. Also, the H1.0 immunofluorescence intensity in the test with TDF [3] is 138 (active); in the test on HCC1569 [4], 176 (active).

Take `CN1CCC(c2c(O)cc(O)c3c(=O)cc(-c4ccccc4Cl)oc23)C(O)C1` (configuration not stated) [Alvocidib]: the figures for the cell number in the test with HCC1569 [1] and in the test on TDF [2] were 59.4 and 19.9, respectively. The results for the H1.0 immunofluorescence intensity in the test with TDF [3] and with HCC1569 [4] were 132 (active) and 111 (inactive), respectively.

As to `O=c1cc(-c2cccc3c2Sc2ccccc2S3)oc(N2CCOCC2)c1`, the cell number with HCC1569 [1] amounted to 83.2; in the test with TDF [2], 97.9. Further, the H1.0 immunofluorescence intensity was 94.5 (inactive) in the test on TDF [3] and 145 (active) in the test with HCC1569 [4].

As to `O=C(O)CCCC=CCC1C(=O)CC(O)C1C=CC(O)CCc1ccccc1` (configuration not stated) [17-Phenyl-trinor-prostaglanding E2], the cell number in the test with HCC1569 [1] is 105; in the test with TDF [2], 102. The results for the H1.0 immunofluorescence intensity in the test on TDF [3] and with HCC1569 [4] were 106 (inactive) and 97.5 (inactive), respectively.

As to `CC(=O)OC1C(C)OC(Oc2c(-c3ccc(O)cc3)oc3cc(O)cc(O)c3c2=O)C(O)C1OC(C)=O` (configuration not stated) [RSK Inhibitor, SL0101], the cell number came to 97.7 in the test on HCC1569 [1] and 92.8 with TDF [2]. The values for the H1.0 immunofluorescence intensity with TDF [3] and in the test on HCC1569 [4] were 102 (inactive) and 107 (inactive), respectively.

`c1ccc(-c2[nH]ncc2-c2ccnc3ccccc23)nc1`: the figures for the cell number in the test on HCC1569 [1] and with TDF [2] were 98 and 107, respectively. Further, the H1.0 immunofluorescence intensity in the test with TDF [3] is 94.8 (inactive); with HCC1569 [4] it was 102 (inactive).

For `Nc1[nH]nc2nnc(-c3c(-c4ccccc4)nn4ccccc34)cc12`, the values for the cell number with HCC1569 [1] and in the test on TDF [2] were 94.2 and 100, respectively. Besides, the H1.0 immunofluorescence intensity with TDF [3] was 89.2 (inactive); in the test with HCC1569 [4] it was 117 (inactive).

`CCCCCCCCC=CCCCCCCCCCCCC(=O)O` [13(E)-Docosenoic acid]: the values for the cell number in the test with HCC1569 [1] and in the test on TDF [2] were 104 and 108, respectively. Further, the H1.0 immunofluorescence intensity in the test with TDF [3] is 96 (inactive); in the test on HCC1569 [4], 101 (inactive).

Take `O=C1CC(c2ccc(O)cc2)Oc2cc(OC3OC(CO)C(O)C(O)C3O)cc(O)c21` (configuration not stated) [Narigenin-7-O-glucoside]: the results for the cell number in the test with HCC1569 [1] and with TDF [2] were 101 and 103, respectively. In addition, the H1.0 immunofluorescence intensity in the test on TDF [3] was 97.8 (inactive); in the test with HCC1569 [4], 86.5 (inactive).

For `O=C(O)CCc1nc(-c2ccccc2)c(-c2ccccc2)o1` [Oxaprozin], the cell number with HCC1569 [1] was found to be 104; in the test with TDF [2], 101. The H1.0 immunofluorescence intensity was 96.9 (inactive) in the test with TDF [3] and 97.7 (inactive) with HCC1569 [4].

Regarding `CC1(C)CC=C(c2ccccc2)c2cc(/C=C/c3ccc(C(=O)O)cc3)ccc21`, the cell number in the test with HCC1569 [1] stood at 99.1; with TDF [2], 91.6. Further, the H1.0 immunofluorescence intensity is 101 (inactive) in the test with TDF [3] and 111 (inactive) in the test on HCC1569 [4].

In the case of `CCCCCC(=O)c1c(O)c(Cl)c(OC)c(Cl)c1O` [1-(3,5-dichloro-2,6-dihydroxy-4-methoxyphenyl)-1-hexanone], the cell number in the test with HCC1569 [1] turned out to be 93.6; with TDF [2] it was 90. For the same compound, the H1.0 immunofluorescence intensity with TDF [3] is 101 (inactive); in the test with HCC1569 [4] it was 120 (inactive).

Turning to `CCCCCC=CCC(O)C=CC=CCC=CCCCC(=O)O` (configuration not stated), the cell number is 105 and 98 in the test with HCC1569 [1]; 95.5 and 90.4 in the test on TDF [2]. Besides, the H1.0 immunofluorescence intensity with TDF [3] was 92.5 (inactive) and 96.7 (inactive); with HCC1569 [4] it was 98.4 (inactive) and 99.8 (inactive).

On to `COc1c2ccoc2cc2oc(=O)ccc12` [Bergapten], for which the cell number with HCC1569 [1] amounted to 97.8; in the test on TDF [2], 94. Besides, the H1.0 immunofluorescence intensity with TDF [3] is 102 (inactive); with HCC1569 [4], 99.9 (inactive).

As to `NC/C=C/C(=O)O` [(E)-4-amino-2-butenoic acid], the cell number was 97.2 in the test with HCC1569 [1] and 105 with TDF [2]. The H1.0 immunofluorescence intensity is 93.2 (inactive) with TDF [3] and 99.6 (inactive) with HCC1569 [4].

Turning to `CC(=O)Nc1nc(C)c(S(=O)(=O)Nc2ccc(C(O)(C(F)(F)F)C(F)(F)F)cc2)s1`, the cell number in the test on HCC1569 [1] came to 97.5; in the test with TDF [2], 109. Also, the H1.0 immunofluorescence intensity in the test on TDF [3] is 85.1 (inactive); with HCC1569 [4], 111 (inactive).
